# Results filed as inconclusive are left out. Activity calls are given as the source filed them. The calls were made as follows: active = hit-call score of the fitted dose curve at least 0.9, where 1 is the maximum; inconclusive = response in the unintended direction; inactive = score below 0.9.
# Molecular target: human Peroxisome Proliferator-activated Receptor alpha (PPARa), PPARA (gene 5465) (UniProt Q07869)
# Test: NVS_NR_hPPARa: NovaScreen (NVS) Nuclear Receptor Binding Assay for human Peroxisome Proliferator-activated Receptor alpha (PPARa) (AID 2283359);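 also: activity means loss of TR-FRET signal versus DMSO baseline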
# How it was run: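 One-hour incubation, cell-free extracted protein, TR-FRET binding readout; signal loss vs DMSO scored. Screen: 25 uM duplicates, confirmatory dose series for actives.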
# Chain of human Peroxisome Proliferator-activated Receptor alpha (PPARa), PPARA (gene 5465) (Q07869 whole entry, looked up): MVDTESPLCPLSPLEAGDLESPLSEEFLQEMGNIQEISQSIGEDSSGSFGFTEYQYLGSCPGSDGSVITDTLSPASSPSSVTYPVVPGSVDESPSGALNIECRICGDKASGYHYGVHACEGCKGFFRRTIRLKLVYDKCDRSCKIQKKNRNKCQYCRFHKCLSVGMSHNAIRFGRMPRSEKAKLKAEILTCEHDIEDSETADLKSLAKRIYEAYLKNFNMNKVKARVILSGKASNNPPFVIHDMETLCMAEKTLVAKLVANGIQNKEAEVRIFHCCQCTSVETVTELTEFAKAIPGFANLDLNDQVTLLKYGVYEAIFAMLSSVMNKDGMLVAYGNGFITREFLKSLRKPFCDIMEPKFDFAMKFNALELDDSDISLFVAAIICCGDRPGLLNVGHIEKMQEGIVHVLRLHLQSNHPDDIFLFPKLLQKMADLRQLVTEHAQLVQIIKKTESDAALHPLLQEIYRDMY
Compound,outcome,AC50
CCCCc1ccc2ccccc2c1S(=O)(=O)O,inactive,–
NCCN,inactive,–
NC(=NCCCCCCN=C(N)/N=C(\N)Nc1ccc(Cl)cc1)/N=C(\N)Nc1ccc(Cl)cc1,–,0.178 µM (active)

# Molecular target: Glucocorticoid receptor (Homo sapiens) (UniProt P04150)
# Test: NVS_NR_hGR: NovaScreen (NVS) Nuclear Receptor Binding Assay for human Glucocorticoid Receptor (GR) (AID 2283363);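 also: activity is loss of specific radioligand binding signal relative to DMSO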
# How it was run: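 Single-readout cell-free binding: radioligand plus extracted receptor, 16-hour dosing, filter radiodetection; 25 uM duplicate primary, concentration series secondary.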
# Chain of Glucocorticoid receptor (Homo sapiens) (P04150 whole entry, looked up): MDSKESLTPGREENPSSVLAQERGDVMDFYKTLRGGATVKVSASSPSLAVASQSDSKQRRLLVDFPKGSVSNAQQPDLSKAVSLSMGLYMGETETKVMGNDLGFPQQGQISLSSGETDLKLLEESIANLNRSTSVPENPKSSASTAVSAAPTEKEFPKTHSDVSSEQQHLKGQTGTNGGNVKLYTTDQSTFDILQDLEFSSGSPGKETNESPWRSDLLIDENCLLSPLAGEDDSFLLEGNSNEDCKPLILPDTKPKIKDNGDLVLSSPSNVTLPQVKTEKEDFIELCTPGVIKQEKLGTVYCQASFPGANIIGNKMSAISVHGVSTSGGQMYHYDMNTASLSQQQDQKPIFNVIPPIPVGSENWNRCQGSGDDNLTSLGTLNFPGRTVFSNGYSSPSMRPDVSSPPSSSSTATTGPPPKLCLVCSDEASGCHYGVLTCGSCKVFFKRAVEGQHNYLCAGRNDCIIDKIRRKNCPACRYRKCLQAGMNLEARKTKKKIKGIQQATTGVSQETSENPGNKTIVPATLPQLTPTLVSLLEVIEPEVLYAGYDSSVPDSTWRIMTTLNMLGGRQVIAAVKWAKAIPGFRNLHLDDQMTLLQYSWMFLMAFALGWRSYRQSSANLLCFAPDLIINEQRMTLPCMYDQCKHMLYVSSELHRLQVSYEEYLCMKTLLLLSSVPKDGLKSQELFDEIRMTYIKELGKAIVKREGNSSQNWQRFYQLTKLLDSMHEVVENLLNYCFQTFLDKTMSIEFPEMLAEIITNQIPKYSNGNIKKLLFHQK
row,Compound,AC50
1,CCCCc1ccc2ccccc2c1S(=O)(=O)O,7.95 µM (active)
2,CCCCCCCCCCCCOC(=O)c1cc(O)c(O)c(O)c1,12.7 µM (active)
3,Cc1cc(C(=C2C=CC(=Nc3ccc(S(=O)(=O)O)cc3)C=C2)c2ccc(Nc3ccc(S(=O)(=O)O)cc3)cc2)cc(S(=O)(=O)O)c1N,1.32 µM (active)
4,NC(=NCCCCCCN=C(N)/N=C(\N)Nc1ccc(Cl)cc1)/N=C(\N)Nc1ccc(Cl)cc1,3.08 µM (active)

# Molecular target: Nuclear receptor subfamily 1 group I member 2 (Homo sapiens) (UniProt O75469)
# Test: NVS_NR_hPXR: NovaScreen (NVS) Nuclear Receptor Binding Assay for human Pregnane X Receptor (PXR) (AID 2283365);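 also: a drop in FRET signal versus DMSO baseline means the compound binds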
# How it was run: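 Cell-free TR-FRET binding assay with extracted human PXR protein, read 2 h after dosing. Primary screen run in duplicate at 25 uM, actives followed in concentration series; loss of signal fitted against DMSO baseline.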
# Chain of Nuclear receptor subfamily 1 group I member 2 (Homo sapiens) (O75469 whole entry, looked up): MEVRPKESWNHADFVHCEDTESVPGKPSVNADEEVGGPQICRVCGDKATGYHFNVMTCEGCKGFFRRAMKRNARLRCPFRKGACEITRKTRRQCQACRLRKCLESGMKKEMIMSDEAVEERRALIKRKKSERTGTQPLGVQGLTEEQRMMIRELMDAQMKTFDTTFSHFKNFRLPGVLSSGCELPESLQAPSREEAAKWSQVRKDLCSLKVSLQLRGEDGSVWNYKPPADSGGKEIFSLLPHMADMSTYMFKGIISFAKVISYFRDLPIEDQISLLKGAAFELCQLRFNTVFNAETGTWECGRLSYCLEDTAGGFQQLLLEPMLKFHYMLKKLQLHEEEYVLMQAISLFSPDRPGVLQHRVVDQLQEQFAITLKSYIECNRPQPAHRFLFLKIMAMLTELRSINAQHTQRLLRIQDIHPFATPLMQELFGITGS
Compound,AC50,outcome
CCCCc1ccc2ccccc2c1S(=O)(=O)O,4.06 µM (active),–
CCCCCCCCCC=CCC1CC(=O)OC1=O (stereo not drawn),–,inactive
Cc1cc(C(=C2C=CC(=Nc3ccc(S(=O)(=O)O)cc3)C=C2)c2ccc(Nc3ccc(S(=O)(=O)O)cc3)cc2)cc(S(=O)(=O)O)c1N,0.574 µM (active),–
NC(=NCCCCCCN=C(N)/N=C(\N)Nc1ccc(Cl)cc1)/N=C(\N)Nc1ccc(Cl)cc1,–,inactive
CCCCCC(C)OC(=O)COc1ccc(Cl)c2cccnc12 (stereo not drawn),–,inactive

# Molecular target: rat Androgen Receptor (AR), Ar (gene 24208) (UniProt P15207)
# Test: NVS_NR_rAR: NovaScreen (NVS) Nuclear Receptor Binding Assay for rat Androgen Receptor (AR) (AID 2283366)
# How it was run: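 Actives from a duplicate single-concentration (25 uM) primary run went on to concentration series. Displacement of radioligand was counted by filtration and scintillation, 18 h post-dose, using prostate extracts from testosterone-pretreated rats, with DMSO as baseline.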
# Chain of rat Androgen Receptor (AR), Ar (gene 24208) (P15207 whole entry, looked up): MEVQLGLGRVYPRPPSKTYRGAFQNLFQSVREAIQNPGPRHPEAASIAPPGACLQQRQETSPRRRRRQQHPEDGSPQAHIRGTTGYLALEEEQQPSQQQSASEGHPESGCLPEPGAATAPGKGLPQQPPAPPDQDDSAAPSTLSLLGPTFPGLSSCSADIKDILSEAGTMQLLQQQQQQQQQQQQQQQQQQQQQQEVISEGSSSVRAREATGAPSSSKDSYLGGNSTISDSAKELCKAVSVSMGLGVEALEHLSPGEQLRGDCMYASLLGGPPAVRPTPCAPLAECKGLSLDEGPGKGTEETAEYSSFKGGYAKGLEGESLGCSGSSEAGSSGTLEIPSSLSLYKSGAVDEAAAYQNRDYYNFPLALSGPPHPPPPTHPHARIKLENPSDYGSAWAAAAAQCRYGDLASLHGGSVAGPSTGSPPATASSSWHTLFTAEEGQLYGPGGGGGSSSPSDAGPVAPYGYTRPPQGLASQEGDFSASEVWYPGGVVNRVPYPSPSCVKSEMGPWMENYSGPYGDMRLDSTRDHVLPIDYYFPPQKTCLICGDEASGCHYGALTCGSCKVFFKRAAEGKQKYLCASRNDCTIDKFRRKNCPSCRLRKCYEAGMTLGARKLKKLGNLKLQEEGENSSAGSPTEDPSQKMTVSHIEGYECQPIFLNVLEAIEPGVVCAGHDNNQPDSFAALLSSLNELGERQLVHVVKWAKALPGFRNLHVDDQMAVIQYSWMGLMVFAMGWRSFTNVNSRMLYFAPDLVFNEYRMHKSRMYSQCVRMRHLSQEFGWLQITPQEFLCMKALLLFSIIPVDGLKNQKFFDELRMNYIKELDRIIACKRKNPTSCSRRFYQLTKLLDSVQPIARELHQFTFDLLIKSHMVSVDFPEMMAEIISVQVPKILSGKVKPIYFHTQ
Compound,outcome,AC50
CN(Cc1cnc2nc(N)nc(N)c2n1)c1ccc(C(=O)N[C@@H](CCC(=O)O)C(=O)O)cc1,inactive,–
Cc1cc(C(=C2C=CC(=Nc3ccc(S(=O)(=O)O)cc3)C=C2)c2ccc(Nc3ccc(S(=O)(=O)O)cc3)cc2)cc(S(=O)(=O)O)c1N,–,1.22 µM (active)
NC(=NCCCCCCN=C(N)/N=C(\N)Nc1ccc(Cl)cc1)/N=C(\N)Nc1ccc(Cl)cc1,–,15.4 µM (active)

# System: guinea pig Dopamine Transporter (DAT), gene 100714898
# Test: NVS_TR_gDAT: NovaScreen (NVS) Transporter Assay for guinea pig Dopamine Transporter (DAT) (AID 2283369);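 also: active compounds lower bound radioligand signal relative to DMSO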
# How it was run: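 Guinea pig striatal membranes, cell-free radioligand binding with filter-based scintillation counting, read 2 h after dosing. Loss of signal versus DMSO baseline; single-concentration primary (25 uM) then concentration-response up to 50 uM.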
Compound,AC50,outcome
CN(C)CCOC(c1ccccc1)c1ccccc1,6.23 µM (active),–
CN(Cc1cnc2nc(N)nc(N)c2n1)c1ccc(C(=O)N[C@@H](CCC(=O)O)C(=O)O)cc1,–,inactive
O=C(c1ccccc1)c1ccccc1,–,inactive
N=C(N)c1ccc(OCCCCCOc2ccc(C(=N)N)cc2)cc1,2.07 µM (active),–
NC(=NCCCCCCN=C(N)/N=C(\N)Nc1ccc(Cl)cc1)/N=C(\N)Nc1ccc(Cl)cc1,0.868 µM (active),–
CCCCc1oc2ccccc2c1C(=O)c1cc(I)c(OCCN(CC)CC)c(I)c1,17.8 µM (active),–

# Molecular target: Peroxisome proliferator-activated receptor gamma (Homo sapiens) (UniProt P37231)
# Test: NVS_NR_hPPARg: NovaScreen (NVS) Nuclear Receptor Binding Assay for human Peroxisome Proliferator-activated Receptor gamma (PPARg) (AID 2283370)
# How it was run: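 Cell-free fluorescence polarization binding to human PPARg protein, read 2 h after dosing. Primary screen in duplicate at 25 uM, actives followed in concentration series; loss of signal relative to DMSO scored.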
# Chain of Peroxisome proliferator-activated receptor gamma (Homo sapiens) (P37231 whole entry, looked up): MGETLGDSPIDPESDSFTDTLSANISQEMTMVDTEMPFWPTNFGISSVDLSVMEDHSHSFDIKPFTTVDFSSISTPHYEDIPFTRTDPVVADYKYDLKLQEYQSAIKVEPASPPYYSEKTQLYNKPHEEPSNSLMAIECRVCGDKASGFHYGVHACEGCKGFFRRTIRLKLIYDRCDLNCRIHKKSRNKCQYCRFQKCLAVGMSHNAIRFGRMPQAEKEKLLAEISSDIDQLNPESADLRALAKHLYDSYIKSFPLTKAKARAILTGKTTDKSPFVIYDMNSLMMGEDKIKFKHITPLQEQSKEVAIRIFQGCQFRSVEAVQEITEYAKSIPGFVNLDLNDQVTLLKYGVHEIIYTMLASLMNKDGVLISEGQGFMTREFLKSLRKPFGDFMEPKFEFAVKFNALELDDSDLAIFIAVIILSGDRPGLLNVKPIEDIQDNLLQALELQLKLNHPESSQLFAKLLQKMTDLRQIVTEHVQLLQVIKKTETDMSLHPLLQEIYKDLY
Compound,outcome,AC50
CC(C)[C@@H]1CC[C@@H](C)C[C@H]1O,inactive,–
CC(O)COc1ccccc1 (stereo not drawn),inactive,–
CCCCc1ccc2ccccc2c1S(=O)(=O)O,inactive,–
C=CC(C)(CCC=C(C)C)OC(C)=O (stereo not drawn),inactive,–
CCCCCCCCCCCCOC(=O)c1cc(O)c(O)c(O)c1,inactive,–
CCCCCCCCCC=CCC1CC(=O)OC1=O (stereo not drawn),–,25 µM (active)
Cc1cc(C(=C2C=CC(=Nc3ccc(S(=O)(=O)O)cc3)C=C2)c2ccc(Nc3ccc(S(=O)(=O)O)cc3)cc2)cc(S(=O)(=O)O)c1N,inactive,–

# — PubChem BioAssay (EPA / NIEHS)
